Screening data (PubChem BioAssay)
The entries come from a sample that favours hits as a whole.
Shiga toxin inh – Shiga toxin inhibition. inhibition, % at 38.7 µM. 9.2% of 290,000 active. Vero cells, Shiga toxin protein synthesis inhibition reporter; in the data active = inhibition mostly above about 28%, no sharp cut-off; inactive = mostly below about 43%; also: 0% is about no effect
RE007 growth inh – less growth of the S. pombe RE007 Vpr strain; S. pombe RE007 Vpr strain, BacTiter-Glo ATP luminescence, 24 h; Potency, µM (series often up to 92.2 µM), for inactives: at the highest dose activity change, negative = less growth, usual class: inhibitors; 0.21% of 360,000 active; AID 651644; active = well fitted falling curve with a large enough effect; inconclusive = small, poorly fitted or top-dose-only effect; inactive = no such curve, though single readings can be large or run the other way; also: potency is read from the fitted curve at half-maximal effect; % is scaled to controls: 0 for no effect and ±100 for the full control effect; nearly all actives have a fitted effect of over 50% in size
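Fission yeast strain RE007, carrying one chromosomally integrated HIV-1 vpr copy, was seeded at OD 0.01 in PMG+AL medium with 23 nL pinned compound. After 24 h at 30 °C and 99% humidity, viability was read by BacTiter-Glo luminescence.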
LmPK inh – blocks Leishmania mexicana pyruvate kinase activity; Q27686; purified LmPK, Kinase-Glo ATP luminescence, 1 h; Potency, µM (highest dose often 57.5 µM), inactives show top-dose activity change, negative = inhibition, actives largely listed as inhibitors; 0.37% of 290,000 active; also: potency is read from the fitted curve at half-maximal effect; % is scaled to controls: 0 for no effect and ±100 for the full control effect
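ATP generated from ADP (0.1 mM) and PEP (0.5 mM) by 0.1 nM LmPK over 1 h at room temperature (pH 7.2 imidazole buffer) was detected by coupled luciferase luminescence. Values were normalized to uninhibited and no-enzyme wells.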
Giardia FBPA inh – Giardia lamblia aldolase inhibition; A8B2U2; purified Giardia FBPA; Potency, µM (series often up to 59.6 µM), without a hit: at the highest dose activity, negative = inhibition, most hits filed as inhibitors; 0.71% of 290,000 active; also: potency is read from the fitted curve at half-maximal effect; % is scaled to controls: 0 for no effect and ±100 for the full control effect; nearly all actives have a fitted effect of over 55% in size
Target sequence (A8B2U2 whole entry, looked up): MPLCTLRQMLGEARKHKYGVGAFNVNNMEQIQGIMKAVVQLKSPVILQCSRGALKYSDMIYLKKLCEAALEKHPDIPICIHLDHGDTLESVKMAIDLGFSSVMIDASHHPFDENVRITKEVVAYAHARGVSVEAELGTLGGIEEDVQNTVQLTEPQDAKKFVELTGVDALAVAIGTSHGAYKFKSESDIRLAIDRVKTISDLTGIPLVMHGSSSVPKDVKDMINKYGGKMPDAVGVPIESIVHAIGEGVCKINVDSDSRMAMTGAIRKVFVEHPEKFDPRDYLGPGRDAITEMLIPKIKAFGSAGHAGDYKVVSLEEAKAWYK
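Giardia FBPA (40 nM reagent) was preincubated 10 min at RT with compound (up to 57.5 uM final), then substrate plus GAPDH/TPI/NAD/arsenate coupling system with diaphorase/resazurin was added; resorufin fluorescence (525/598 nm) was read after 20 min.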
CHX counter – affects cycloheximide protein synthesis inhibition readout, counter-screen | cell reporter, cycloheximide protein synthesis inhibition counterscreen | max response, % | 12% of 300,000 active; in the data active = max response mostly above about 13%, no sharp cut-off; inactive = mostly below about 14%; also: read at 38.3 µM for the half of the compounds with a filed dose; 0% is about no effect
Tb PYK inh – T. brucei pyruvate kinase inhibition; Q57TT1; TbPYK enzyme, Kinase-Glo Plus ATP luminescence, 45 min; Potency, µM (top dose mostly 76.8 µM), for the others: at the highest dose activity, negative = inhibition, actives largely listed as inhibitors; 0.12% of 410,000 active; also: potency is read from the fitted curve at half-maximal effect; % is scaled to controls: 0 for no effect and ±100 for the full control effect; nearly all actives have a fitted effect of over 50% in size
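Luminescence from Kinase-Glo Plus, added after a 45-minute room-temperature reaction, served as the end-point read-out. The enzyme and substrate were preincubated with compound before ADP (130 uM final) initiated turnover. Concentration-effect curves came from normalized qHTS data.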
Active calls of the source: *; ? = inconclusive; · = no result given; [ ] = another dose, or the depositor's remark. Unless noted, calls follow the shape of the dose curve; as a rule, active = well fitted curve in the direction sought with a large enough effect; inconclusive = small, poorly fitted or top-dose-only effect, or another doubt; inactive = no such curve, though single readings can be large; an effect the other way counts as inactive or inconclusive.

SMILES	Shiga toxin inh	RE007 growth inh	LmPK inh	Giardia FBPA inh	CHX counter	Tb PYK inh
O=C(NCCCc1ccccc1)c1nn(-c2ccccc2F)nc1CO	·	·	·	·	·	4.8%
CC(C)(C)C(=O)Nc1ccc(NC(=O)c2ccco2)nc1	-27.9	9.6%	-10.5%	1.7%	-11.8	-17.8%
CCOC(=O)c1cnc2ccc(Cl)cc2c1NCCN(C)C	35.0	-4.8%	2.7%	?	25.7*	0.9%
OCCC1CN(Cc2nc(-c3ccccc3)cs2)CCN1C1CCCC1 (stereo unspecified)	-3.2	-11.5%	0.3%	0.9%	-1.1	3.1%
CCN(CC)C(=O)CSc1nc(N)c2c3c(sc2n1)CC(C)CC3 (stereo unspecified)	56.9*	14.6%	4.9%	7.6%	21.4*	3.8%
O=C(CSc1oc(-c2ccco2)nc1S(=O)(=O)c1ccc(Br)cc1)c1ccccc1	·	·	·	·	·	-9.2%
O=C(O)c1ccc(N=N/C(=N\Nc2ccc(C(=O)O)cc2)c2ccccc2)cc1	·	-23.8%	·	·	·	-16.5%
COc1cccc(/C=N/NC(=O)NC23CC4CC(CC(C4)C2)C3)c1O	·	0.1%	·	·	·	-2.2%
CC(C)(C)C(=O)Nc1ccc(C(=O)NNC(=O)Cc2ccccc2)cc1	11.5	6.0%	2.5%	-13.2%	14.8*	-4.2%
O=C(COc1ccccc1F)OCC(=O)N1CCc2ccccc21	·	-7.4%	·	·	·	5.1%
Cc1ccsc1C(=O)OCC(=O)Nc1sccc1C(N)=O	64.8*	16.6%	-4.8%	0.5%	42.3*	4.9%
O=C(COc1ccc(C(=O)c2ccccc2)cc1)NC1CCCCCC1	-6.0	-16.3%	6.7%	4.9%	-1.7	3.2%
C#CCn1c(=O)c2c(nc(/C=C/c3cccc(OC)c3)n2C)n(CCCOP(=O)(O)O)c1=O	2.3	·	·	-8.1%	-9.8	·
O=C(/C=C/c1ccc([N+](=O)[O-])s1)N1CCCC1	10.0	?	0.3%	-4.6%	-1.6	1.2%
COc1ccccc1Nc1nc(N)nc(CSc2nccn2C)n1	44.7*	4.0%	-0.7%	-3.6%	5.9	3.4%
Clc1cccc(-c2nc3c4ccccc4ccn3c2Cc2ccsc2)c1	·	7.8%	·	·	·	-8.3%
COC(=O)c1ccc(NC(=O)C2CCCO2)cc1 (stereo unspecified)	35.3*	6.7%	1.5%	1.9%	37.9*	-1.5%
O=c1c(-c2ccc(F)cc2)coc2c3c(ccc12)OCCO3	87.1*	0.0%	-6.7%	-0.9%	44.3*	-5.5%
COc1ccc(-c2csc(N3N=C(C)C(C)C3=O)n2)cc1 (stereo unspecified)	37.0	-3.4%	-9.4%	-25.0%	15.2*	3.3%
O=C(CN1CCOCC1)Nc1ccc(C2CCCCC2)cc1	53.3	19.2%	-0.8%	-0.9%	38.9*	3.2%
COc1ccc(Cc2nnc(NC(=O)C3CCCO3)s2)cc1OC (stereo unspecified)	-7.3	0.9%	-3.8%	-1.6%	0.5	4.0%
COc1ccc2oc(C)c(C(=O)c3ccccc3)c2c1	·	-2.0%	·	·	·	-0.9%
COc1ccc(OC)c(C2Nc3ccccc3NC3=C2C(=O)CC(C)(C)C3)c1 (stereo unspecified)	33.2	8.0%	-2.3%	-7.2%	19.4*	-7.1%
COc1ccc(CNC(=O)C/C(C)=N/NC(=O)c2cc(OC)cc(OC)c2)cc1	-7.1	·	3.8%	-14.2%	-3.5	·
Nc1ncnc2c1ncn2[C@@H]1O[C@H](C(=O)Nc2ccc(Oc3ccccc3)nc2)[C@@H](O)[C@H]1O	·	3.0%	·	·	·	5.9%
SMILES	Shiga toxin inh	RE007 growth inh	LmPK inh	Giardia FBPA inh	CHX counter	Tb PYK inh
COc1cc(NC(=O)c2cc3nc(-c4ccc(C)cc4)cc(C(F)(F)F)n3n2)cc(OC)c1OC	·	·	·	·	·	1.9%
O=C(Nc1ccc2c(c1)CCC2)c1cc2ccccc2o1	54.9*	?	-12.4%	-28.8%	65.4*	2.6%
COc1ccc(OC)c(Cc2nnc(CCC(=O)NCc3ccsc3)o2)c1	37.2*	-13.8%	14.3%	2.2%	17.2*	-15.8%
CCc1ccc(OCCn2cccn2)cc1	59.4*	5.4%	3.8%	1.3%	34.1*	5.2%
COc1cc(Cl)c(C)cc1NC(=O)c1sc2nc(C)cc(C)c2c1N	·	·	·	·	·	-1.3%
c1nc[n]([Sn]([CH]2CCCCC2)([CH]2CCCCC2)[CH]2CCCCC2)n1	2.4	·	·	-2.2%	3.9	·
COc1ccc(Cl)cc1C(=O)Nn1cnc2ccccc2c1=O	-5.7	6.7%	-0.6%	1.5%	-1.8	-8.1%
COCCNC(=O)c1noc2c1CCc1cc(OC)ccc1-2	65.9	-1.1%	0.0%	3.7%	34.7*	-15.5%
O=C(Nc1ccc(C#Cc2ccccc2)cc1)C1CC1	51.0*	-6.5%	-0.1%	-2.9%	44.2*	-2.8%
CCC(C)[C@H](NC(=O)[C@@H]1Cc2ccccc2CN1)C(=O)Nc1ccc2c(c1)OCO2 (stereo partly specified)	38.5*	10.7%	-3.8%	·	29.7*	0.0%
Cc1cc(C)c2sc(NNC(=O)C3COc4ccccc4O3)nc2c1 (stereo unspecified)	-7.9	2.4%	0.4%	7.9%	-2.7	9.8%
C[C@H](NC(=O)[C@@H]1CSC2c3ccccc3C(=O)N21)C(=O)NC1CCCCC1 (stereo partly specified)	2.2	-5.3%	-0.3%	·	4.2	-7.6%
CCOC(=O)/C(C#N)=C\c1ccc2c(c1)OCO2	·	-16.5%	·	·	·	-6.2%
C/C(=N\Nc1ccc([N+](=O)[O-])cc1)c1ccc(N2CCOCC2)cc1	-11.7	-5.0%	-12.0%	0.3%	-3.0	-7.9%
Cn1ccnc1SCc1cc(=O)[nH]c2ccccc12	18.7	1.8%	-2.7%	?	17.1*	-1.9%
CC(C)COc1ccc(C(=O)OCCN2CCCCC2)cc1	37.1*	-14.8%	2.4%	-5.3%	10.3	3.7%
Cc1cc2c([nH]c3ccccc32)c2c1OC(C)(C)C=C2	87.2*	?	2.9%	-22.2%	47.0*	0.7%
COc1ccccc1CN1C(=O)C(C)ON=C1c1ccccc1F (stereo unspecified)	·	2.6%[18.4 µM]	·	·	·	-11.3%
COC(=O)c1ccc(COC(=O)c2ccccn2)cc1	85.6*	-16.5%	-19.3%	1.1%	38.3*	-15.1%
COC(=O)c1ccc(NC(=O)CSc2nccn2CCc2ccccc2)cc1	88.0	-11.5%	4.1%	-0.3%	43.5*	1.5%
Cc1cccc(-c2nsc(SCC(=O)Nc3ccc4c(c3)OCO4)n2)c1	35.5*	-4.6%	2.1%	0.5%	27.5*	-4.0%
CCn1cnc2cc(NCc3ccc(Cl)cc3)ccc21	118.6*	-21.9%	-2.2%	3.5%	41.0*	12.5%
